Source: PubChem
Rows were chosen to be rich in hits. Some 11% of all compounds tested hit in one or more screens of this group.
HPGD inh: HPGD (human) dehydrogenase inhibition. purified HPGD, NADH fluorescence kinetic, PGE2 substrate. Potency, µM, without a hit: at the top dose activity change, negative = inhibition, usual class: inhibitors. P15428. AID 894. 4.3% of 150,000 active; active means well fitted inhibition curve with a large enough effect, not every such curve was filed as active; inconclusive means small, poorly fitted or top-dose-only effect, or another doubt; inactive means no such curve, though single readings can be large or run the other way; further: potency means the concentration at half of the fitted maximal effect
Target sequence (P15428 whole entry, looked up): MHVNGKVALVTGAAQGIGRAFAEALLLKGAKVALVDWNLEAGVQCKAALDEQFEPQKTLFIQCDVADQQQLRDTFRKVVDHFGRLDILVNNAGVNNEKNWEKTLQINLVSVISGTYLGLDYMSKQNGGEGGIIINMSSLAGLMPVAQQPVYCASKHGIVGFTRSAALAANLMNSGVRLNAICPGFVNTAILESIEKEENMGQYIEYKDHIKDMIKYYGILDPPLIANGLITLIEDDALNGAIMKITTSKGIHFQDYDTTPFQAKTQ
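NADH formation kinetics: reaction with 30 uM PGE2 and 1 mM NAD+ (final), 20 nM enzyme, Tris-HCl pH 8 with Tween 20, after 15 min compound preincubation at room temperature. Fluorescence change, last versus first of five reads.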
NPSR antagonist: neuropeptide S receptor (human) antagonism, cAMP; Q6W5P4; CHO-NPSR cells, cAMP TR-FRET, antagonist mode; Potency, µM (titrated, usually from 38.3 µM), inactives show top-dose activity change, negative = inhibition, actives largely listed as inhibitors; 1% of 220,000 active; AID 1461; further: potency means the concentration at half of the fitted maximal effect; nearly all actives have a fitted effect of over 50% in size
IMPase inh: IMPase inhibition in cells. P97697. CHO-M1 cells, IP1 accumulation, HTRF TR-FRET ratio. inhibition (IP1 accumulation), % at 46.1 µM. 120,000 tested, under 10 active. AID 901; active means well fitted curve in the direction sought with a large enough effect in the signal ratio, not every such curve was filed as active; inconclusive means small, poorly fitted or top-dose-only effect, or a change in a side signal; inactive means no such curve, though single readings can be large or run the other way; the % refers to the signal ratio;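 further: cells stimulated with carbachol in lithium chloride buffer; plate controls were DMSO basal wells for no effect and reference inhibitor wells for full effect; higher means more IMPase inhibition seen as more IP1 and lower FRET ratio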
Target sequence (P97697 whole entry, looked up): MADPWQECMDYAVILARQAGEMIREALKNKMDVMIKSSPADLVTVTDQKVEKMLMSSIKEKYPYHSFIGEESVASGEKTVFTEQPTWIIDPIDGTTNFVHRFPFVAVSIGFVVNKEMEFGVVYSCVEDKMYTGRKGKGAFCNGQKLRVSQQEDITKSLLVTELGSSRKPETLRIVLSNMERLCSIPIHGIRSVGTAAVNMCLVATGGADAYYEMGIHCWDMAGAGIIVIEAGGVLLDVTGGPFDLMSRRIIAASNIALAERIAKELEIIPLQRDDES
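Carbachol-driven Gq signalling in CHO-M1 cells (2000/well) generates IP1. Compounds that block IMPase raise IP1 and so reduce the FRET signal from Eu-anti-IP1 and d2-IP1 after a 10 min room-temperature lysis.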
ALDH1A1 block: inhibitors of human aldehyde dehydrogenase 1A1; P00352; Purified ALDH1A1, NADH fluorescence, propionaldehyde substrate; Potency, µM (series often up to 75.3 µM), inactives show at the highest dose activity, negative = inhibition, actives largely listed as inhibitors; 7.3% of 220,000 active; active means well fitted inhibition curve with a large enough effect, not every such curve was filed as active; inconclusive means small, poorly fitted or top-dose-only effect, or another doubt; inactive means no such curve, though single readings can be large or run the other way;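 further: potency means the concentration at half of the fitted maximal effect; plate controls were no enzyme wells and a reference inhibitor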
IMPase Li cell: IMPase inhibition in cells with lithium potentiation; CHO-M1 cells, IP1 TR-FRET (IP-One), carbachol + lithium; Potency, µM (top dose mostly 59.4 µM), for the others: at the top dose activity, negative = IMPase inhibition, actives largely listed as inhibitors; 0.35% of 210,000 active;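 further: IP1 builds up when IMPase is blocked and the TR-FRET signal falls; potency means the concentration at half of the fitted maximal effect; plate controls were basal vehicle for no effect and high inhibitor control for full effect; nearly all actives have a fitted effect of over 50% in size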
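CHO-M1, 2000 cells/well, 16–30 h culture; cpd + low Li+, 30 min 37C; lysis with d2-IP1/Eu-anti-IP1 Ab, 10 min RT; TR-FRET 665/620 ratio and 620 channel; AC50 via Hill.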
PNC inhibitor: blocks assembly of the perinucleolar compartment; PC3M PTB-GFP, PNC prevalence imaging, 16 h; active compounds read low; activity change (PNC), negative = inhibition, % at 10 µM; 3.1% of 140,000 active;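 active means readout at or below -70, meaning at least 70% loss of cells showing the perinucleolar compartment, a nuclear body marking cancer cells; inconclusive means readout between -30 and a set limit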;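 further: plate controls were DMSO wells for no effect and camptothecin positive control wells for full effect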
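Compounds are pinned in duplicate onto adhered PC3M cells stably expressing GFP-tagged PTB and incubated 16 h at 37 C. Cells are then fixed, nuclei stained with Hoechst, and PNC-positive cells counted.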
The depositor's hits bear a star; [ ] = dose if it differs, or a comment. Unless noted, the call rests on the fitted dose curve; in most records, active means well fitted curve in the direction sought with a large enough effect; inconclusive means small, poorly fitted or top-dose-only effect, or another doubt; inactive means no such curve, though single readings can be large; an effect the other way counts as inactive or inconclusive. Unless noted, on the % scale 0 is the no-effect control and ±100 the full control effect.

Screening Cc1nnc(SCC(=O)NCCN2C(=O)CSC2=O)n1-c1ccccc1 returned NPSR antagonist 7%, ALDH1A1 block -7% and IMPase Li cell -6%.
For CC(=O)N1CCc2cc(S(=O)(=O)CCC(=O)N3CCc4ccccc4C3)ccc21 the results were HPGD inh -7%, NPSR antagonist -10%[46.1 µM], IMPase inh 3, ALDH1A1 block 2%, IMPase Li cell 18%[38.3 µM] and PNC inhibitor -13.
`CCOC(=O)N=Nc1c2ccccc2c2nc3no[nH]c3nc12` gave NPSR antagonist 6.3µM*, ALDH1A1 block -13% and IMPase Li cell 23%.
Screening COc1ccc(-c2cc(C(F)(F)F)nc(NCc3ccco3)n2)cc1OC returned HPGD inh inconclusive, NPSR antagonist 1%[46.1 µM], IMPase inh 3, ALDH1A1 block inconclusive, IMPase Li cell -7%[38.3 µM] and PNC inhibitor 14.
For COc1ccc(C(=O)OC2CCN(c3ncc(C(F)(F)F)cc3Cl)CC2)cc1 the results were HPGD inh -16%, NPSR antagonist -13%[46.1 µM], IMPase inh 0, ALDH1A1 block 2%, IMPase Li cell -9%[38.3 µM] and PNC inhibitor -2.
CC(C)(C)c1cc(C(=S)N2CCN(CCO)CC2)cc(C(C)(C)C)c1O was read as HPGD inh 25µM*, NPSR antagonist -4%[46.1 µM], IMPase inh 8, ALDH1A1 block 18µM*, IMPase Li cell 32%[38.3 µM] and PNC inhibitor inconclusive.
CCOC(=O)C1CCN(c2nc(-c3ccccc3)nc3c2oc2ccccc23)CC1 was read as HPGD inh inconclusive, NPSR antagonist 13µM*, IMPase inh -4, ALDH1A1 block inconclusive, IMPase Li cell 37%[38.3 µM] and PNC inhibitor inconclusive.
For COc1ccc(-c2nnc(OCc3ccccc3)c3ccccc23)cc1 the results were HPGD inh -21%, NPSR antagonist inconclusive, IMPase inh 3, ALDH1A1 block inconclusive, IMPase Li cell 40% and PNC inhibitor -88*.
O=C(NCc1ccco1)C(c1cccs1)N(Cc1ccccc1)C(=O)Cn1nnc2ccccc21 (configuration not stated) was read as HPGD inh -5%, NPSR antagonist inconclusive, IMPase inh 2, ALDH1A1 block -6%, IMPase Li cell 17%[38.3 µM] and PNC inhibitor inconclusive.
COCCCNC(=O)c1ccc2c(c1)OCO2 was read as HPGD inh 6.3µM*, NPSR antagonist 6%[46.1 µM], IMPase inh -2, ALDH1A1 block -2%, IMPase Li cell 15%[38.3 µM] and PNC inhibitor 23.
For CCCCCCn1c(CN2CCN(C)CC2)nc2c1c(=O)n(C)c(=O)n2C the results were HPGD inh -14%, NPSR antagonist 6%[46.1 µM], IMPase inh -8, ALDH1A1 block 4%, IMPase Li cell 3% and PNC inhibitor -122*.
For COc1ccc(NC(=S)N/C(=N/S(=O)(=O)c2ccc(C)cc2)c2ccccc2)cc1 the results were NPSR antagonist -9%, ALDH1A1 block inconclusive and IMPase Li cell 4%.
`CN1CCN(Cc2nc3c(c(=O)n(C)c(=O)n3C)n2CCCc2ccccc2)CC1` gave HPGD inh -24%, NPSR antagonist -5%[46.1 µM], IMPase inh 5, ALDH1A1 block 5.6µM*, IMPase Li cell -2%[38.3 µM] and PNC inhibitor -18.
For O=C(CCCOc1ccc(Cl)cc1Cl)NCC1CCCO1 (configuration not stated) the results were HPGD inh 11µM*, NPSR antagonist -7%[46.1 µM], IMPase inh -2, ALDH1A1 block inconclusive, IMPase Li cell 7% and PNC inhibitor -9.
O=c1c2cc(NC(=S)NCCN3CCCCCC3)ccc2nc2n1CCCCC2 was read as NPSR antagonist 21%, ALDH1A1 block 20µM* and IMPase Li cell 20%.
For O=C1Nc2ccccc2C(O)(C(=O)NCc2ccco2)N1c1ccc(Cl)c(Cl)c1 (configuration not stated) the results were HPGD inh -22%, NPSR antagonist -14%[46.1 µM], IMPase inh 1, ALDH1A1 block 25µM*, IMPase Li cell -10%[38.3 µM] and PNC inhibitor 1.
Clc1ccc(OCc2nn3c(C4CCCCC4)nnc3s2)cc1 was read as HPGD inh 20µM*, NPSR antagonist -16%[46.1 µM], IMPase inh 3, ALDH1A1 block 18µM*, IMPase Li cell 11% and PNC inhibitor -16.
